Assay outcomes (PubChem BioAssay)
Marburg entry inh = qHTS for inhibitors of binding or entry into cells for Marburg Virus; Marburg virus pseudotyped entry inhibition, cell reporter; Potency, µM (top dose mostly 37.8 µM), without a hit: top-dose activity change, negative = inhibition, hits mostly inhibitors; 300,000 tested, 1.8% active; calls by dose curve; tested in HEK293 cells; note: potency is the fitted concentration of half-maximal effect; % is set by controls: 0 for no effect and ±100 for the full control effect
FMDV antiviral = High Throughput Screening for Foot and Mouth Disease Virus Antivirals; 410,000 tested, 1.2% active; Potency, µM (titrated, usually from 57.9 µM), without a hit: at the highest dose activity change, negative = inhibition, most hits filed as inhibitors; FMDV antiviral cell-based qHTS; calls by dose curve; tested in HEK293T cells; note: read-out not given here; potency is the fitted concentration of half-maximal effect; % is set by controls: 0 for no effect and ±100 for the full control effect; nearly all actives have a fitted effect of over 45% in size
Shiga toxin inh = A qHTS for Small Molecule Inhibitors of Shiga Toxin; Vero cells, Shiga toxin protein synthesis inhibition reporter; inhibition, % at 38.7 µM; 290,000 tested, 9.2% active; in the data active = inhibition mostly above about 28%, no sharp cut-off; inactive = mostly below about 43%; note: 0% is about no effect
HCV inhibitor = qHTS Assay for Inhibitors of Hepatitis C Virus (HCV). Huh7.5.1 HCVcc-Cre infection, luciferase reporter, 44 h. Potency, µM (series often up to 41.8 µM), inactives show top-dose activity change, negative = inhibition, usual class: inhibitors. 340,000 tested, 3.4% active; active = well fitted inhibition curve with a large enough effect; inconclusive = small, poorly fitted or top-dose-only effect, or another doubt; inactive = no such curve, though single readings can be large or run the other way; note: potency is the fitted concentration of half-maximal effect; % is set by controls: 0 for no effect and ±100 for the full control effect
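Compounds are dispensed onto cells plated 4 h earlier at 1,000 per well, with HCVcc-Cre virus (about 0.5 moi) added next. Following 44 h of culture, luminescent signal is measured for 15 sec after 15 min with substrate at room temperature.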
LASV entry inh = qHTS for Inhibitors of binding or entry into cells for Lassa Virus; Lassa virus pseudotype entry inhibition, cell reporter; Potency, µM (series often up to 37.9 µM), for inactives: at the top dose activity change, negative = inhibition, hits mostly inhibitors; 300,000 tested, 1.2% active; calls by dose curve; tested in HEK293 cells; note: potency is the fitted concentration of half-maximal effect; % is set by controls: 0 for no effect and ±100 for the full control effect; nearly all actives have a fitted effect of over 50% in size
Cycloheximide cs = Cycloheximide Counterscreen for Small Molecule Inhibitors of Shiga Toxin; AID 2314, 2010; 300,000 tested, 12% active; max response, %; cell reporter, cycloheximide protein synthesis inhibition counterscreen; in the data active = max response mostly above about 13%, no sharp cut-off; inactive = mostly below about 14%; note: read at 38.3 µM for the half of the compounds with a filed dose; 0% is about no effect
Starred values were filed as active, the others as inactive; ? = inconclusive; / = no result given; + = active, no number; [ ] = remark or other dose. Rows were chosen to be rich in hits. Some 13% of all compounds tested hit in one or more screens of this group.

SMILES | Marburg entry inh | FMDV antiviral | Shiga toxin inh | HCV inhibitor | LASV entry inh | Cycloheximide cs
O=C(CCc1ccc(S(=O)(=O)NCCc2ccccc2)cc1)Nc1ccc2c(c1)OCO2 | -18% | 41% | 13 | ? | 18% | 1
Cc1ccc(C(=O)CNc2ccc(C)cc2C)cc1 | -30% | -25% | / | ? | -3% | 13*
Cc1ccc2nc(/C(C#N)=C\c3ccc(Oc4ccc(C(F)(F)F)cc4[N+](=O)[O-])cc3)[nH]c2c1 | ? | -13% | 79* | 5% | -2% | 31*
Cc1cc(NC(=O)c2ccc([N+](=O)[O-])o2)ccc1NC(=O)c1ccco1 | / | -7% | 97* | ? | / | 36*
CC1CCN(C(=O)CSc2nnc(-c3cccnc3)o2)CC1 | 21%[46.1 µM] | 7% | -7 | 22% | 17%[46.1 µM] | -6
Cc1ccc2nc(SC(C)C(=O)N3CCCCC3)[nH]c2c1 (centres undefined) | 13%[46.1 µM] | 37% | 105 | 13% | ? | 35*
Cc1ccc(OCc2ccc(C(=O)O)o2)cc1C | / | ? | 69* | 12% | / | 71*
CCOc1cccc2cc(-c3nc4ccc(C(=O)O)cc4[nH]3)c(=O)oc12 | / | 11µM* | / | / | 21%[46.1 µM] | /
O=C(CS(=O)(=O)c1ccc2ccccc2c1)N1CCCCCC1 | 1%[46.1 µM] | 31% | 51* | 18% | 1% | 44*
Cc1sc2ncnc(N3CCC(C(=O)NCC(=O)Nc4ccc(F)c(F)c4)CC3)c2c1C | ? | ? | -14 | 8.9µM* | ? | 0
Oc1ccccc1/C=N/NC(=S)NC1CC2CC1C1C=CCC21 (centres undefined) | ? | -13% | 49* | ? | ? | 53*
O=C(N[C@@H](Cc1ccccc1)C(=O)O)c1cccnc1 | 3% | -21% | -5 | -9% | / | -9
O=C(Nc1cccc([N+](=O)[O-])c1)C1COc2ccccc2O1 (centres undefined) | / | 16% | 15 | 7% | / | 11*
O=C(CSc1nnc2ccccn12)NCc1ccco1 | / | 4% | 0 | 12% | / | 12
CNC(=O)c1csc(-c2cccs2)n1 | 6% | 48% | 64 | 12% | 12% | 21
CCOC(=O)c1snc(-c2ccc(F)cc2)c1N | ? | 66% | 103* | 2% | 8% | 35*
CC(C)(C)c1ccc(CSc2nc(N)cc(=O)[nH]2)cc1 | ? | -6% | 41* | ? | -18% | 39*
Cc1ccc(NC2CC(=O)N(CCc3ccccc3)C2=O)cc1 (centres undefined) | ? | 20% | 25 | -2% | ? | 18*
COc1ccc(NC(=O)c2cc(-c3ccc(OC)c(OC)c3)on2)cc1OC | -2% | 16% | -18 | / | -35%[14.3 µM] | -1
CC(OC(=O)C1CCC1)C(=O)Nc1cc(Cl)cc(Cl)c1 (centres undefined) | 0% | ? | / | 1% | ? | /
Cc1ccc(S(=O)(=O)N2[C@H](CC(=O)c3ccccc3)OC[C@@H]2C)cc1 | / | -21% | / | / | / | /
COc1ccc(N2CCN(C(=O)c3cc4c(-c5cccc(OC)c5)nn(C)c4s3)CC2)cc1 | -2%[46.1 µM] | -2% | 3 | 6.3µM* | ? | -1
CCOc1ccc(Nc2cc(C)c3ccccc3n2)cc1 | / | 33% | 94* | -12% | / | 49*
COc1ccc(/C(=N/Nc2ncnc3ccccc23)C(=O)O)cc1 | -14%[46.1 µM] | 58% | 89* | 3% | ? | 47*
Cc1ccc(S(=O)(=O)CCC(=O)NCCc2ccccc2)cc1 | / | 5% | -5 | 10% | / | 2
SMILES | Marburg entry inh | FMDV antiviral | Shiga toxin inh | HCV inhibitor | LASV entry inh | Cycloheximide cs
CCc1cc(C(=O)NC(C)c2ccccc2)no1 (centres undefined) | -25%[46.1 µM] | 36% | / | / | -10%[46.1 µM] | /
O=C(O)c1sc2cccc(Cl)c2c1Cl | 21%[46.1 µM] | 1% | 50 | 14% | 1% | 16*
Cc1nn2c(=O)cc(COc3ccc(/C=C(\C#N)C(=O)Nc4ccccc4C)cc3)nc2s1 | 8%[46.1 µM] | ? | / | / | ? | /
O=C(CCS(=O)(=O)c1ccccc1)Nc1ccccc1-c1nc2ccccc2s1 | ? | ? | -5 | ? | 0% | 1
Cc1cccc(S(=O)(=O)Nc2ccc(-c3cn4ccccc4n3)cc2)c1 | -2% | -4% | 18 | 9% | ? | 13*
N#Cc1c(/N=C/c2cc(Br)cs2)sc2c1CCC2 | 16% | 44% | / | -6% | 21% | /
